Laboratory results taken from PubChem BioAssay (NCI).
About 79,000 compounds went through this panel and 15% of them were active in at least one assay; those are over-represented in the sample as a whole. No stated cut-off is given here; in the data, active means growth inhibition above about 70%; inactive means the rest.

How the values were obtained:
[1] = NCI Yeast Anticancer Drug Screen. Data for the rad50 strain (AID 155);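 further: 0% = growth of vehicle-only cultures of the same strain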; conditions: S. cerevisiae rad50 strain growth inhibition; at 50.0 µM; stronger effect = higher value
In short: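 Growth of the mutant yeast was measured after compound exposure and referenced to vehicle-treated cultures.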

[2] = NCI Yeast Anticancer Drug Screen. Data for the mec2-1 strain (AID 157); conditions: S. cerevisiae mec2-1 strain, at 50.0 µM, stronger effect = higher value
In short: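 Mutant yeast (mec2-1) grown with compound; growth inhibition relative to vehicle control reported.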

[3] = NCI Yeast Anticancer Drug Screen. Data for the sgs1 mgt1 strain (AID 161);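 further: 0% = growth of cultures given vehicle only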; conditions: S. cerevisiae sgs1 mgt1 strain, at 50.0 µM, stronger effect = higher value
In short: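 Yeast cells carrying a defined DNA-repair defect were exposed to test compounds. Growth inhibition was measured relative to vehicle-treated controls.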

[4] = NCI Yeast Anticancer Drug Screen. Data for the cln2 rad14 strain (AID 165);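 further: 0% = growth equal to vehicle treated cultures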; conditions: S. cerevisiae cln2 rad14 strain, at 50.0 µM, stronger effect = higher value
In short: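 Readout is yeast growth inhibition versus vehicle-treated controls, using a strain with cln2 and rad14 alterations exposed to compound.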

[5] = NCI Yeast Anticancer Drug Screen. Data for the bub3 strain (AID 167); conditions: S. cerevisiae bub3 mutant strain, at 50.0 µM, stronger effect = higher value
In short: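 Whole-cell yeast assay. The mutant strain was incubated with compounds, and growth inhibition was determined by comparison with vehicle-treated cells.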

[6] = NCI Yeast Anticancer Drug Screen. Data for the mlh1 rad18 strain (AID 175); conditions: S. cerevisiae mlh1 rad18 strain growth inhibition; at 50.0 µM; stronger effect = higher value
In short: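 Genetically defined yeast (DNA repair-deficient) exposed to compounds; growth inhibition determined relative to vehicle.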

Measured: growth inhibition

COc1cc(C=C2N=C(c3ccccc3)N(n3c(-c4ccccc4)nc4ccccc4c3=O)C2=O)cc(OC)c1OC
inactive: [1] -7.4% | [2] -6.6% | [3] 9.45% | [4] 7.85% | [5] 0.65% | [6] 21.6%

CCC/C=C/C=C/C1CC(O)C(O)C(=O)C1CO (stereo not given)
inactive: [1] 5.25% | [2] -29.6% | [3] 17.1% | [4] 7.9% | [5] 1.9% | [6] -0.7%

O=C1CSC(c2ccc(C(F)(F)F)cc2)N1c1nncs1 (stereo not given)
inactive: [1] -1.2% | [2] -3.5% | [3] 29% | [4] -1.45% | [5] 12.6% | [6] 24.2%

CC1(C)OC2C(O1)[C@H]1OC(C(Cl)(Cl)Cl)=N[C@H]1C(I)[C@H]2N1C(=O)c2ccccc2C1=O (stereo not given in full)
inactive: [1] 0.25% | [2] -45.9% | [3] -5.15% | [4] -52.6% | [5] -5.9% | [6] 3.55%

CC1C(OC(=O)CCl)CCC2C1(C)CCC1C2(C)CCC2(C)C3CC(C)(C)CCC3(C)CCC12C (stereo not given)
inactive: [1] -13.2% | [2] 1% | [3] -1.85% | [4] -12.2% | [5] 2.15% | [6] -10.2%

CCCCCOC(=O)c1c(Cl)c(Cl)c(C(=O)OCCCCC)c(Cl)c1Cl
inactive: [1] -18.2% | [2] -39% | [3] 0.85% | [4] -6.85% | [5] -6.5% | [6] -9%

CN1CCC(O)(/C=C\C2(O)CCN(C)CC2)CC1
inactive: [1] -10.9% | [2] 21.7% | [3] 20.1% | [4] -3.95% | [5] 3.65% | [6] -22.1%

COc1ccc2nc(NC(=O)C(=O)C(C#N)c3ccc(Cl)c(Cl)c3)sc2c1 (stereo not given)
inactive: [1] 36.2% | [2] 5.4% | [3] 19.1% | [4] 33.9% | [5] -2.2% | [6] 36.4%

CCCCc1ccc(Nc2c(C(=O)OCC)cnc3cc4c(cc23)OCO4)cc1
inactive: [1] 4.6% | [2] -12.4% | [3] -15.2% | [4] 8.5% | [5] 3.95% | [6] -17.4%

CCOC(=O)[C@H]1C(CC)=NOC1C (stereo not given in full)
inactive: [1] 9.95% | [2] 13.2% | [3] 2.9% | [4] -27.5% | [5] 4.25% | [6] 2.4%

CCCC1OCC(CC)C(CCC)O1 (stereo not given)
inactive: [1] 25.5% | [2] 4.95% | [3] 6.25% | [4] -37% | [5] 7.4% | [6] 2.7%

O=C(Oc1ccc(C(=O)c2ccccc2)cc1)C(Cl)=C(Cl)Cl
inactive: [1] -6.95% | [2] -1.75% | [3] 7.7% | [4] -55.8% | [5] 7.35% | [6] -4%

CC(C)(C)c1ccc(OCCCl)c(Cl)c1
inactive: [1] 2.35% | [2] -2.45% | [3] 33.7% | [4] -41.9% | [5] 0.75% | [6] 6.3%

COc1ccc(-c2c3c(n(C4OC(COC(C)=O)C(OC(C)=O)C(OC(C)=O)C4OC(C)=O)c(=S)c2C#N)CC(C)(C)CC3=O)cc1 (stereo not given)
inactive: [1] -2.05% | [2] -0.8% | [3] 10.8% | [4] -9.35% | [5] -0.05% | [6] 8.9%

O=C(OC(c1ccc(Cl)cc1)c1ccc(Cl)cc1)C(c1ccc(Cl)cc1)c1ccc(Cl)cc1
inactive: [1] 15.5% | [2] 10.4% | [3] 14.8% | [4] -13.5% | [5] -3.35% | [6] 30.7%

FC(F)(F)c1cccc(-c2nc3nc(Cl)c(Cl)nc3[nH]2)c1
inactive: [1] 15.1% | [2] -2% | [3] -5.7% | [4] -15.7% | [5] 18.4% | [6] 26.3%

CCCCC(=O)Nc1ccc(S(=O)(=O)O)c(N=NC2C(=O)N(c3ccccc3)N=C2C)c1 (stereo not given)
inactive: [1] 27.1% | [2] -10.6% | [3] 5.6% | [4] -13% | [5] -3% | [6] 15%

O=COCc1ccc2c(c1)OCO2
inactive: [1] 35.3% | [2] 36.9% | [3] 22.9% | [4] 15.2% | [5] 10.1% | [6] 27.8%

N#CC1(Nc2ccc(Cl)cc2)CCCC1
inactive: [1] 5.6% | [2] 2.4% | [3] -6.5% | [4] -15.6% | [5] 13.8% | [6] 3.1%

CC(=O)Nc1ccc(C)cc1[N+](=O)[O-]
inactive: [1] -29.6% | [2] 1.15% | [3] -29.2% | [4] -29.9% | [5] -42.5% | [6] -43.2%
